Compound activity deposited in PubChem by National Center for Advancing Translational Sciences (NCATS).
Sampled rows, rich in hits. Any-hit rate of the full collection: about 5.7%.
GLP1R inv ag – GLP-1 receptor (human) inverse agonism | P43220 | HEK293 GLP-1R CRE-luciferase, luminescence, 24 h; GLP-1R form is constitutively active | Potency, µM (titrated, usually from 38.3 µM), for inactives: at the top dose activity change, negative = inhibition, usual class: inhibitors | actives 1.6% (n = 410,000) | AID 624417; also: potency is read from the fitted curve at half-maximal effect; % is scaled to controls: 0 for no effect and ±100 for the full control effect; nearly all actives have a fitted effect of over 55% in size
Target sequence (P43220 whole entry, looked up): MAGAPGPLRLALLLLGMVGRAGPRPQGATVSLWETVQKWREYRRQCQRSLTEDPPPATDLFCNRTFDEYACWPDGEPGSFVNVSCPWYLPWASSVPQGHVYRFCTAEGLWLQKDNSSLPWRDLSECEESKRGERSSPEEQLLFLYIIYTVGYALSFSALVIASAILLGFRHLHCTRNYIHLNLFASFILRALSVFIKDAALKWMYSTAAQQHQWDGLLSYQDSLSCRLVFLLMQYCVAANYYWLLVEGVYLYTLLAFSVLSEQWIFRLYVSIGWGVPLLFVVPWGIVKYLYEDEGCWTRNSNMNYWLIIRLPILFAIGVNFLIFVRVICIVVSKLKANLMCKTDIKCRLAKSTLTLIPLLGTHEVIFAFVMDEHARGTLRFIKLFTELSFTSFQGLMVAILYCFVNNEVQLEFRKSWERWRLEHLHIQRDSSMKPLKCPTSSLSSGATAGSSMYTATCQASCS
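HEK293 cells stably co-expressing a cAMP-responsive luciferase reporter and constitutively active GLP-1R were seeded, incubated 12 h, then exposed to compounds for 24 h at 37 C. Luminescence was read 12 min after detection reagent; inverse agonists lower signal.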
D3 antag – D3 dopamine receptor (human) antagonism. AID 652054. max response, negative = inhibition, %. actives 2.5% (n = 360,000). D3R cells, DiscoveRx beta-arrestin luminescence, antagonist mode; hits give low values. P35462; in the data active = max response below about -50%; inconclusive = no clear call, values can overlap the other calls; also: % is scaled to controls: 0 for no effect and ±100 for the full control effect
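Cells plated overnight at 1500 cells/well, then exposed to library compounds with dopamine controls for 90 minutes at 37 degrees C. DiscoveRx reagent added for 30–60 minutes at room temperature; luminescence read, quantitative HTS format.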
DRD3 agonist – D3 dopamine receptor (human) agonism. AID 652048. D3R DiscoveRx beta-arrestin cells, luminescence, 90 min. actives 0.58% (n = 410,000). max activation, %. P35462; in the data active = max activation above about 30%; also: 0% is about no effect
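Agonist-mode cell screen: cells plated at 1500/well and incubated overnight at 37 °C, then exposed to library compounds for 90 min at 37 °C. Detection reagent was added for 30–60 min at room temperature, and luminescence was read.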
ClpP mod – qHTS Assay for Activators of ClpP; purified B. subtilis ClpP, FRET peptide cleavage, 20 min; Potency, µM (titrated, usually from 57.5 µM), for the others: at the highest dose activity change, negative = active; actives 1.9% (n = 340,000); AID 651965, 2013; active = well fitted falling curve with a large enough effect; inconclusive = small, poorly fitted or top-dose-only effect; inactive = no such curve, though single readings can be large or run the other way; also: potency is read from the fitted curve at half-maximal effect; the source files actives as falling curves though it sought activators and does not explain the sign; nearly all actives have a fitted effect of over 65% in size
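FRET quenching reversal measured ClpP activation: 10 microg/mL B. subtilis ClpP at pH 8 with the FRET-FV decapeptide, read at 430 nm after 320 nm excitation. The 20-min minus 0-min signal was scaled between DMSO/no-enzyme wells and ADEP (5.8 microM final).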
GLP1R cytotox – cytotoxicity counter-screen for GLP-1 receptor inverse agonists | actives 0.13% (n = 410,000) | Potency, µM (highest dose often 38.3 µM), inactives show at the top dose activity change, negative = inhibition, hits mostly inhibitors | HEK293 cAMP-luciferase reporter cells, luminescence, 24 h;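 also: loss of luciferase light is scored as toxicity; potency is read from the fitted curve at half-maximal effect; % is scaled to controls: 0 for no effect and ±100 for the full control effect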
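1536-well qHTS counterscreen of the MLSMR; 200 cells/uL, 12 h pre-incubation, 23 nL cpd, 24 h at 37 deg C 5% CO2, luciferase detection reagent, 12 min RT, luminescence. Inhibition = undesired.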
GLP1R ag – GLP-1 receptor (human) agonism; P43220; HEK293 GLP-1R CRE-luciferase, luminescence, 4-6 h; cells express a hypersensitive GLP-1R form; Potency, µM (titrated, usually from 45.6 µM), for inactives: at the top dose activation, usual class: activators; actives 0.007% (n = 380,000); AID 624172; also: potency is read from the fitted curve at half-maximal effect; % of control where 0% means no effect
Starred values were filed as active, the others as inactive; i = inactive; ? = inconclusive; nt = not tested or not shown; ! = not confirmed by another sample. Unless noted, calls follow the shape of the dose curve; as a rule, active = well fitted curve in the direction sought with a large enough effect; inconclusive = small, poorly fitted or top-dose-only effect, or another doubt; inactive = no such curve, though single readings can be large; an effect the other way counts as inactive or inconclusive.

SMILES	GLP1R inv ag	D3 antag	DRD3 agonist	ClpP mod	GLP1R cytotox	GLP1R ag
O=C(NCC(c1ccco1)N1CCCCC1)C(c1ccccc1)c1ccccc1 (stereo not drawn)	11.2µM*	-15.0	-13.3	nt	0.4%	4.6%
COc1ccc(-n2c(C)cc(/C=C3/SC(=S)N(C)C3=O)c2C)cc1	-16.2%	7.9	1.5	1.5%	-8.9%	-2.3%
Cn1c(SCc2ccc(Cl)cc2)nnc1-c1ccc(NC(=O)CCc2ccccc2)cc1	nt	nt	nt	1.3%	nt	nt
Cn1c(=O)c2c(-c3ccccc3)n(-c3ccccc3O)cc2n(C)c1=O	7.3%	-17.1	7.9	28.2µM*	0.3%	13.6%
CCOC(=O)c1ccccc1NC(=O)CSc1nnc(Cc2cccn2C)n1-c1ccc(C)cc1	?	20.9	39.2*	10.5%	-23.8%	3.1%
COc1ccc(OC)c(/C=N/NC(=O)c2cc(-c3ccc(C)o3)nc3ccccc23)c1	30.6%	19.6	37.4*	163.8%	39.3%	11.1%
Cc1ccc(N2CCN(C(=O)c3ccccc3Br)CC2)c(C)c1	10µM*	-11.7	2.0	-2.5%	5.3%	-20.9%
COc1ccc2ccccc2c1/C=N/NC(=O)c1cccc(Br)c1	?	-7.2	-5.5	-5.7%	-2.9%	27.0%
CC(C)(C)OC(=O)NCc1ccc(NC(=O)c2nc[nH]c2C(=O)N[C@@H](Cc2ccccc2)C(=O)OCc2ccccc2)cc1	?	32.2	30.9*	?	?	-10.1%
COCCNC(=O)C12CC3CC(C1)CC(c1ccccc1)(C3)C2	?	-16.3	-6.8	nt	0.2%	11.4%
O=C(O)CC(CCc1ccccc1)OC1OC(CO)C(O)C(O)C1O (stereo not drawn)	6.2%	-0.1	32.9*	-7.3%	-19.6%	10.5%
COc1ccc(-c2nc(Cn3c(SCc4ccc(C)cc4)nc4cccnc43)c(C)o2)cc1OC	10µM*	nt	-8.9	-6.0%	-22.4%	nt
CC/C(O)=N/S(=O)(=O)c1ccc(-c2c(-c3ccccc3)noc2C)cc1	nt	nt	nt	nt	nt	-0.3%
COc1cccc(N2CC(NC(=O)COc3ccccc3F)CC2=O)c1 (stereo not drawn)	6.2%	nt	-9.3	1.1%	4.9%	nt
COc1ccc(-c2c(-c3cc(OC)cc(OC)c3)sc3ccc(OC)cc23)cc1	?	-5.8	5.6	17.8µM*	12.2%	4.4%
Cc1ccc(C(=O)CSc2nnnn2C(C)C)c(C)c1	4.47µM*	-12.6	-13.7	nt	-3.8%	-3.5%
COc1ccc(/C=C2\CCCCC2=O)cc1	5.6%	-7.3	-3.3	nt	3.1%	6.8%
Cn1c(C(=O)NCc2ccccc2)cc2oc3ccccc3c21	7.2%	14.4	-3.0	25.1µM*	-0.8%	10.0%
COc1ccc(-c2csc(N(CCCN(C)C)C(=O)c3ccc(C)cc3)n2)cc1	3.98µM*	4.7	-13.7	nt	-21.8%	2.2%
Cc1ccccc1NS(=O)(=O)c1ccc(C2CNC(=O)C2)cc1 (stereo not drawn)	-10.3%	-103.9*	-4.4	-2.8%	12.2%	-0.2%
Cn1cc(S(=O)(=O)N2CCCCC2)cc1C(=O)NCc1ccc(Cl)cc1	?	nt	-1.5	-1.3%	7.1%	nt
CN=C(Nc1ccc(C)c(C)c1)SC1CC(=O)N(c2ccc(OC)cc2)C1=O (stereo not drawn)	?	4.2	-0.3	0.2%	4.6%	8.6%
COc1cccc2c1C(=O)c1c(O)c3c(c(O)c1C2=O)C[C@@](O)(C(=O)CO)C[C@@H]3OC1CC(N)C(O)C(C)O1 (stereo partly drawn)	4.47µM*	-22.6	-10.7	-1.9%	?	-20.8%
CCOc1ccc(NC(=O)CSc2nnnn2C2CC2)cc1S(=O)(=O)N1CCCC1	3.0%	10.0	-1.8	-0.4%	4.8%	14.1%
COc1ccccc1CCN1CCCC(CN(C)C(=O)CCC(=O)N(C)C)C1 (stereo not drawn)	13.6%	7.6	-2.0	nt	-1.8%	-5.9%
Cc1ccc(-c2cn3nc(C)c(C)nc3n2)cc1	1.41µM*	-9.9	-4.7	0.8%	i	-36.2%
CCCC1=Nc2cc(C(=O)NC(C)c3ccccc3)ccc2Sc2ccc(C)cc21 (stereo not drawn)	4.47µM*	nt	-9.3	-0.1%	-18.6%	-3.0%
